Source: PubChem BioAssay AID1962 (The Scripps Research Institute Molecular Screening Center, 2009)
In all, about 300,000 compounds went through this assay and about 2,500 (0.83%) were called active. This excerpt belongs to a sample that is enriched for actives. A number with no mark means an inactive call.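 How the source made its calls: active means inhibition above the mean of all tested compounds plus 3 SD, set per screening campaign (cut at about 24% in these data); inactive means the rest.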

System: tRNA 2'-phosphotransferase TPT1 (Candida albicans SC5314)
Test: tRNA 2'-phosphotransferase blockers, C. albicans – biochemical, fluorescence polarization, primary screen (AID 1962);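 further: plate controls were DMSO alone for no effect and ferristatin control at 100 nM for full effect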
Conditions: recombinant caTPT1, FP RNA substrate dephosphorylation; at 5 µM; stronger effect = higher value

Row | SMILES | inhibition
1 | COc1ccc(C(=O)Nc2sc(C)c(C)c2CN2CCOCC2)cc1 | 2.12%
2 | O=C(O)CCCN1C(=O)C2C3c4ccccc4C(c4ccccc43)[C@@H]2C1=O (stereo not given in full) | 2.01%
3 | CCOc1ccc(-n2c(O)c(/C=N/Nc3nc(C)cc(C)n3)c3ccccc3c2=O)cc1 | -0.65%
4 | N#CCc1ccc(NC(=O)c2ccccc2C(=O)Nc2ccc(CC#N)cc2)cc1 | -2.77%
5 | Cn1cc(CN2CCCCC2c2ccccn2)c(-c2ccc3c(c2)OCCO3)n1 (stereo not given) | -1.42%
6 | Cc1ccc(Cc2nnc(SCC(=O)Nc3ccccc3C)[nH]c2=O)cc1 | 1.69%
7 | CC(=O)N1CCN(C(=O)c2cc(-c3ccc(C)o3)nc3ccccc23)CC1 | -4.79%
8 | CSc1nc(N(C)NC(=O)c2cccc(C)c2)c2ccccc2n1 | -0.9%
9 | Cc1nc2sc(C(=O)c3ccccc3)c(N)c2c2c1CCCC2 | -0.9%
10 | COc1ccc(C(CCN(Cc2ccc(OC)c(OC)c2)C(=O)CCl)c2ccccc2)cc1 (stereo not given) | 2.12%
11 | CCn1c(/C=C/c2ccc([N+](=O)[O-])o2)nc2ccccc2c1=O | 25.2% (active)
12 | O=C(Nc1cc(-c2ccccc2)nn1-c1ccccc1F)c1ccc([N+](=O)[O-])cc1 | 1.59%
13 | O=C(C[n+]1cc(Br)cc2ccccc21)c1ccc(F)cc1 | 25.1% (active)
14 | CC1=C(C(=O)Nc2ccccc2)C(c2ccco2)C(C#N)=C(SCC(N)=O)N1 (stereo not given) | -4.83%
15 | CCCCCCc1ccc(O)cc1O | 2.21%
16 | CN(C)/C=C1/Nc2ccccc2C1=O | -4.8%
17 | COc1ccc(CCNC(=S)N2CCN(S(=O)(=O)c3ccc(F)cc3)CC2)cc1 | -2.45%
18 | O=C(Nc1ccc(S(=O)(=O)Nc2nccs2)cc1)c1cc(-c2ccncc2)nc2ccccc12 | 42.7% (active)
19 | COc1ccc(NC(=O)c2sccc2SCC#N)cc1 | -1.53%
20 | Nc1c(C(=O)c2cccs2)sc2nsc(SCCN3CCCCC3)c12 | 68.2% (active)

Row | SMILES | inhibition
21 | OCC[C@H]1C[C@@H](O)[C@H](O)[C@@]2(OCCc3ccccc32)O1 | 0.6%
22 | CSC1=N/C(=C\C=C\c2cccs2)C(=O)S1 | 35.6% (active)
23 | CC(=O)Nc1ccc(S(=O)(=O)NCC(=O)OCc2cc(=O)oc3ccc4ccccc4c23)cc1 | 2.61%
24 | CN1/C(=C\C(=O)c2oc3ccccc3c2N)C(C)(C)c2ccccc21 | 2.22%
25 | CC(=O)n1c(C=Nc2ccccc2)c(O)c2ccccc21 | 37.8% (active)
26 | NC1=NC(=O)C(Cc2cccc(Cl)c2)S1 (stereo not given) | -2.15%
27 | COCCCn1c(-c2cccs2)nc2nc3ccccc3nc21 | -0.91%
28 | CCCCn1c(=O)c(C(C)=O)c(O)c2ccccc21 | 3.63%
29 | C=CCC1=C/C(=C\c2c(N)n3nc(CC(=O)N4CCOCC4)sc3nc2=O)C=C(OC)C1=O | 37% (active)
30 | COC(=O)c1[nH]c2ccccc2c1NC(=O)CN1CCCc2ccccc21 | 11.9%
31 | O=C(C1CCCO1)N1CCN(C(=S)NC2CC2)CC1 (stereo not given) | -3.35%
32 | Cc1ccc(-n2c(C)cc(/C=N/Nc3ccc([N+](=O)[O-])cn3)c2C)c(C)c1 | 66.7% (active)
33 | Cc1cccc(NC(=O)c2ccc(COc3ccccc3[N+](=O)[O-])o2)n1 | 31.1% (active)
34 | CCOC(=O)c1sc(=S)n2c1[nH]c(=O)c1ccc(C(=O)OC)cc12 | -1.57%
35 | Cc1cccc(C2=N/C(=C/c3cccs3)C(=O)O2)c1 | -1.73%
36 | CCOc1cc(/C=C(\C#N)c2nc(-c3cccs3)c(NC(C)=O)s2)ccc1O | 111% (active)
37 | CC(C)NC(=O)c1ccc(Cl)cc1Cl | -0.44%
38 | COc1cc(NC(=O)C2=CC(c3ccco3)=NS(=O)(=O)N2C)cc(OC)c1OC | -0.29%
39 | Cc1ccc(SCc2c(C(=O)N/N=C/c3cccnc3)nnn2-c2nonc2N)cc1 | 0.4%
40 | O=C(N/N=C/c1ccc([N+](=O)[O-])cc1)c1c[nH]c2ccccc12 | 1.12%

Row | SMILES | inhibition
41 | CCC1CCCCN1C(=S)Nc1ccc(C(C)=O)cc1 (stereo not given) | -0.24%
42 | CCOC(=O)C(C)N(c1ccccc1Cl)S(C)(=O)=O (stereo not given) | 0.94%
43 | CCOc1ccc(-n2cnnn2)cc1S(=O)(=O)N1CCC(C)CC1C (stereo not given) | 3.77%
44 | O=C(CN1C(=O)NC2(CCCCC2)C1=O)NCCc1c[nH]c2ccccc12 | -3.99%
45 | COc1cc(N=Cc2c(O)[nH]c3ccccc23)cc(OC)c1OC | -0.99%
46 | COCCN(C(=O)c1ccccc1F)c1c(N)n(Cc2ccccc2)c(=O)[nH]c1=O | 1.87%
47 | Cc1sc2nc(CSCC(=O)Nc3c(Cl)cccc3Cl)[nH]c(=O)c2c1C | 17.1%
48 | Cc1c(Cl)c([N+](=O)[O-])nn1Cc1ccc(C(=O)N/N=C\c2cc(Cl)ccc2O)o1 | 1.45%
49 | COc1ccc(N2CCN(C(=O)/C(C#N)=C/c3ccccc3)CC2)cc1 | 19.5%
50 | O=[N+]([O-])c1ccc(N2CCN(c3ccc(O)cc3)CC2)c(Cl)c1 | 1.48%
51 | COc1cc2c(cc1O)[C@H](Cc1ccc(Oc3cc(C[C@@H]4NCCc5cc(OC)c(O)cc54)ccc3O)cc1)NCC2 | 30% (active)
52 | O=C1/C(=C\c2ccsc2)NC(=S)N1c1ccccc1 | 0.45%
53 | Cc1ccc(Nc2nc(C)cc(C)c2C(N)=O)cc1 | -2.11%
54 | CCN(CC)C(=O)CSC(Nc1cccc(F)c1)=C(C#N)C#N | 62.4% (active)
55 | CC1CCN(C(=O)c2ccc3c(=O)n4c(nc3c2)CCCCC4)CC1 | -0.96%
56 | COC(=O)c1c(C)oc(C)c1S(=O)(=O)Nc1ccc(C(C)C)cc1 | -2.31%
57 | COCCn1cnc2c1c(=O)n(CC(=O)NN)c(=O)n2Cc1ccccc1 | -3.43%
58 | CCOC(=O)c1cc(NC(=O)c2ccc(Cl)cc2)c(=O)oc1-c1ccccc1 | -4.37%
59 | O=C(Nc1cccc(F)c1)c1cc(-c2ccco2)nc2ccccc12 | 14.1%
60 | CCn1c(-c2cc(OC)ccc2OC)csc1=Nc1c(C)n(C)n(-c2ccccc2)c1=O | -1.13%
